Source: paper PMC4336329 (PLoS ONE, 2015)
Screen size: about 310,000 compounds; about 14,000 (4.5%) showed an effect of 50% or more. The effect is printed as a negative number. The sample holds strong results, similar compounds and a random draw of the others, so the mix is not that of the screen.

What follows are compounds tested against human ether-à-go-go-related gene (hERG) potassium channel (human, UniProt Q12809) (assay: primary screen, population patch clamp on CHO cells stably expressing hERG; higher = less effect of the substance).
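Also: peak tail current of the secondary pulse compared with the same well before compound.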

human ether-à-go-go-related gene (hERG) potassium channel, sequence (Q12809 whole entry, looked up): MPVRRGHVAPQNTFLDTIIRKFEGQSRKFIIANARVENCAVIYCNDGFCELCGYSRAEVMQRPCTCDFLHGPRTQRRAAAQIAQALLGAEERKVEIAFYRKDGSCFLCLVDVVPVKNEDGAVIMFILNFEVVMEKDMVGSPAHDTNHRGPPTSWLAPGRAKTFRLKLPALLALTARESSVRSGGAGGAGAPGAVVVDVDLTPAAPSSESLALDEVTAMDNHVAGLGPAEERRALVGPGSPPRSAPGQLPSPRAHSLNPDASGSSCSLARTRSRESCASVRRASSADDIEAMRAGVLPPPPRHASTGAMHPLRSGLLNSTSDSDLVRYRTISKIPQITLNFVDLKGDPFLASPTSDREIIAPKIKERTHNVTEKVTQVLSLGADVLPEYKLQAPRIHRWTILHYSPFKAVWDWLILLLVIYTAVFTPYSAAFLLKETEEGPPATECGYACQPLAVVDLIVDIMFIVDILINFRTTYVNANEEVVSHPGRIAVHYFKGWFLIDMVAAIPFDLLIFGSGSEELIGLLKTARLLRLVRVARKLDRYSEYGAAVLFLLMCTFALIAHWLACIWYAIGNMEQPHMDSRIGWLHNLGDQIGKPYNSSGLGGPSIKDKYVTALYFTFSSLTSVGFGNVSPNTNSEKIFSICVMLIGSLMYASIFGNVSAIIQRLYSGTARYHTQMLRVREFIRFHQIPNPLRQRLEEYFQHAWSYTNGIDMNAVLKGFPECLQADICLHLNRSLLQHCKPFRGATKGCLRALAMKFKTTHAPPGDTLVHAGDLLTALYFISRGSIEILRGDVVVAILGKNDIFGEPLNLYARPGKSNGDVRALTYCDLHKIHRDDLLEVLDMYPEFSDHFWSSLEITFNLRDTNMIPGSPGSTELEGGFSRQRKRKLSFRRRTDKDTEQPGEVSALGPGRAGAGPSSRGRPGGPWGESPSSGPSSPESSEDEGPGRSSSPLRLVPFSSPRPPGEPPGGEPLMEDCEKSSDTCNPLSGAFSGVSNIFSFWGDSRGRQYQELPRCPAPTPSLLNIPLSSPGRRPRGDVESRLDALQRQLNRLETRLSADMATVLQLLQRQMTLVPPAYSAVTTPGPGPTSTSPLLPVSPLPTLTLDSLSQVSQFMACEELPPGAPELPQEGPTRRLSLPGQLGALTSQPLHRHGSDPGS

SMILES	hERG current change (%, negative = inhibition) at 10uM
C=C(C)Cn1c(C2CC(=O)N(c3ccccc3F)C2)nc2ccccc21 (stereo not shown)	-27%
O=C(COC(=O)C1CC(=O)N(CCc2ccccc2)C1)c1ccc[nH]1 (stereo not shown)	-41.8%
O=C(CSc1n[nH]c(-c2ccncc2)n1)Nc1ccc(Br)cc1	-2.1%
O=C(c1ccc(Cl)c(S(=O)(=O)N2CCCC2)c1)N1CCN(c2ccccc2)CC1	-8.69%
O=C(Nc1ccc(O)cc1)c1cc2n(n1)C(C(F)(F)F)CC(c1ccco1)N2 (stereo not shown)	-5.45%
FC(F)(F)c1ccccc1CN1CCCC(N2CCN(c3ccccc3)CC2)C1 (stereo not shown)	-0.712%
CC(C)Oc1ccc(/C(O)=C2/C(=O)C(=O)N(CCN3CCOCC3)C2c2ccccc2)cc1 (stereo not shown)	13.6%
Cc1cc(C)c2nc(N3CCC(C(=O)NCc4ccccn4)CC3)sc2c1	-25.3%
Cc1ccc(S(=O)(=O)N2CCCCC2)cc1C(=O)N(C)CCOc1ccccc1	-48%
COc1ccc(/C=N/NC(=O)CN2CCN(Cc3ccccc3)CC2)cc1Br	-68%
CCC1CCc2sc(C(=O)NCC(c3ccc(OC)cc3)N3CCCC3)cc2C1 (stereo not shown)	-71%
CC1(C)Cc2c(cnn2-c2cccc(F)c2)C(NC(=O)CSc2ccccn2)C1 (stereo not shown)	-20.6%
Cc1ccc(N2C(=O)[C@@H]3Cc4ccccc4CN3C2=O)cc1	-3.34%
COCCn1c(=S)[nH]c2cc(OC)c(OC)cc2c1=O	11%
CN(C)CCNc1ncnc2ccccc12.Cl	7.66%
O=C(CN(c1cccc([N+](=O)[O-])c1)S(=O)(=O)c1ccccc1)NCc1cccnc1	-42.2%
O=C(c1ccc(-c2cccc(C(F)(F)F)c2)o1)N1CCCCCCC1	-3.68%
COCCNC(=S)Nc1ccc2nc(N3CCN(C)CC3)cc(C)c2c1	8.03%
OCCOCCNc1ncnc2c1cnn2-c1ccccc1	9.79%
CC(=O)Nc1sc2c(c1CN1CCCC1)CCCC2	7.34%
COc1ccc2oc(=O)c(C(=O)N3CCCc4ccccc43)cc2c1	-63.1%
Cc1cccc(N=C2C(=O)Nc3c(Cl)cccc32)c1	18.5%
CC(=O)c1ccc(N2CCN(CC(O)COCc3ccco3)CC2)cc1 (stereo not shown)	-56.3%
CC(=NCCN1CCN(C(=S)Nc2ccccc2)CC1)C1=C(O)CC(C)(C)CC1=O	-15.3%
Cc1cc(=O)oc2cc(OCC(=O)Nc3ccccc3C(N)=O)c(Cl)cc12	18.5%
Cc1cn(-c2ccc(Br)cc2)[nH]c1=O	8.3%
CC(=O)c1cccc(NC(=O)COc2cc3oc(=O)c(CC(C)O)c(C)c3cc2Cl)c1 (stereo not shown)	-57.7%
Cc1ccc(C)n1-c1ccc(N2CCOCC2)nc1	-1.52%

SMILES	hERG current change (%, negative = inhibition) at 10uM
CN1CCN(C(=O)/C=C/c2ccc(Cl)c(Cl)c2)CC1	-23%
CCN(CC1CCCN(CCc2cccc(OC)c2)C1)C(=O)c1ccoc1C (stereo not shown)	-62.8%
COC(=O)c1c(NC(=O)C2CCCCC2)sc2c1CCN(C(C)C)C2.Cl	-16.5%
O=C(NCc1cccs1)c1cccn2c(=O)c3sccc3nc12	-7.79%
CCCn1c(O)c(CN2CCCCC2)c(C)c(C#N)c1=O	15.5%
Cc1cc(Nc2ccccc2)nc2cc(O)ccc12	-11.5%
O=C(Nc1ccc(Cl)c(Cl)c1)N(CCCN1CCOCC1)Cc1cccnc1	-55.5%
CN1CCC(=O)N([C@H](CN=[N+]=[N-])Cc2ccccc2)CC1	17.9%
CC(C)(C)c1cc(CN2CCC(O)CC2)cc(C(C)(C)C)c1O	-70.1%
N#CC1=C(SCc2ccccc2)NC(=O)C(C#N)C12CCCC2 (stereo not shown)	1.97%
C/C(=N\NC(=O)c1ccc(F)cc1)c1cccc(NC(=O)c2cccc(F)c2)c1	21.3%
CCCN(CCC)CCCNC(=S)Nc1ccc2nc(N3CCN(CC)CC3)cc(C)c2c1	-3.08%
Cc1cccc(NC(=O)c2cc3c(=O)n4ccccc4nc3s2)c1	10.8%
O=[N+]([O-])c1cc(C(F)(F)F)ccc1NC1CCN(Cc2ccccc2)CC1	-68%
COC(=O)c1ccc(OCC2c3cc(OC)c(OC)cc3CCN2C(=O)C2CC2)cc1 (stereo not shown)	-56.3%
CC1CN(CCOCCSc2ccccc2)CC(C)O1.Cl (stereo not shown)	-14.9%
CCOc1ccc(S(=O)(=O)N2CCCC(C(=O)N3CCN(c4ccccc4)CC3)C2)cc1 (stereo not shown)	-56.3%
O=C(NCCS(=O)(=O)N1CCN(c2cccc(Cl)c2)CC1)c1cc(=O)c2ccccc2o1	5.36%
NC(=O)CSc1nnc(-c2ccncc2)n1-c1ccc(Cl)cc1	-21.5%
CC(=O)N1CCN(CCN=CC2=C(O)CC(c3ccco3)CC2=O)CC1 (stereo not shown)	1.17%
CN(C)S(=O)(=O)c1cccc(NC(=O)c2cccc(S(=O)(=O)N3CCc4ccccc43)c2)c1	-4.62%
CN(Cc1ccccc1)CC1CCCN(CCc2ccccc2F)C1 (stereo not shown)	-49.9%
CCCCNC(=O)CN1CCN(Cc2ccc3cc(OC)ccc3c2)CC1.O=C(O)C(=O)O	-69%
CCOC(=O)C1(Cc2ccccc2)CCCN(C(=O)C=C(C)C)C1 (stereo not shown)	13.2%
CCCCn1c2c(c(=O)n(C)c1=O)C(CC(=O)OCC(=O)Nc1cccc(C(F)(F)F)c1)C(=O)N2 (stereo not shown)	-5.56%
CCC1(C)Cc2c(sc3nc(SC)nc(NCCN(C)C)c23)CO1 (stereo not shown)	-42.9%
COc1ccc(/C=C/C(=O)N(C)c2ccccc2C(=O)O)cc1	-4.18%
